KinaseGlo FLuc – Kinase-Glo luciferase inhibition (counter-screen). 0.28% of 200,000 active. Potency, µM (doses to about 38.3 µM), without a hit: at the highest dose activity change, negative = inhibition, most hits filed as inhibitors. AID 1379. Q27757. Kinase-Glo luciferase, ATP luminescence, 8 min; also: % is scaled to controls: 0 for no effect and ±100 for the full control effect; nearly all actives have a fitted effect of over 60% in size
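Light output from Kinase-Glo luciferase with luciferin and 10 uM ATP in 50 mM imidazole pH 7.2, KCl, MgCl2, Tween 20, BSA; compound pin-delivered, 8-min ambient incubation, then luminescence read.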
NPC1 prom act – activates the NPC1 promoter; Huh7 NPC1 promoter luciferase reporter, 24 h; Potency, µM (top dose mostly 9.22 µM), inactives show at the top dose activation, hits mostly activators; 2.4% of 320,000 active; AID 485313; also: % of control where 0% means no effect; nearly all actives have a fitted effect of over 60% in size
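Stable NPC1-promoter luciferase Huh7 line; cpd (DMSO) 24 h, 37 °C, 5% CO2; Amplite luciferase reagent 10 min RT; luminescence readout. qHTS format.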
Rab9 promoter act – Rab9 promoter activation; Huh7 Rab9 promoter-luciferase reporter, luminescence, 24 h; Potency, µM (series often up to 9.22 µM), without a hit: top-dose activation, negative = inhibition, hits mostly activators; 2.8% of 320,000 active; AID 485297; also: % of control where 0% means no effect; nearly all actives have a fitted effect of over 60% in size
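Huh7 reporter line, Rab9 promoter upstream of luciferase. Compound exposure 24 h at 37 °C in reduced-serum medium with 10% FBS. Read-out: luminescence.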
SMN2 splice up – SMN2 splice variant enhancement | 2.8% of 210,000 active | Potency, µM (top dose mostly 46.1 µM), without a hit: at the top dose activity change, positive = activation, most hits filed as activators | HEK293 SMN2-luciferase splicing reporter, luminescence, 30-36 h | AID 1458; also: % of control where 0% means no effect; nearly all actives have a fitted effect of over 55% in size
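HEK293 cells carry an SMN2 […]–luciferase reporter in which exon 7 inclusion puts luciferase in frame. Cells were plated 10-12 h before compound addition, then incubated 30-36 h at 37C. ONE-Glo luminescence was read; sodium butyrate at 4.5 mM final served as control.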
FLuc modulator – counter-screen for miR-21 project: firefly luciferase inhibitors or activators | purified FLuc, Km substrates, luminescence inhibition | Potency, µM (top dose mostly 57.5 µM), for the others: at the highest dose activity change, negative = inhibition, most hits filed as inhibitors | AID 588342 | P08659 | 6.9% of 360,000 active;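 also: plate controls were vehicle for no effect and reference inhibitor for full effect; nearly all actives have a fitted effect of over 55% in size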
Target sequence (P08659 whole entry, looked up): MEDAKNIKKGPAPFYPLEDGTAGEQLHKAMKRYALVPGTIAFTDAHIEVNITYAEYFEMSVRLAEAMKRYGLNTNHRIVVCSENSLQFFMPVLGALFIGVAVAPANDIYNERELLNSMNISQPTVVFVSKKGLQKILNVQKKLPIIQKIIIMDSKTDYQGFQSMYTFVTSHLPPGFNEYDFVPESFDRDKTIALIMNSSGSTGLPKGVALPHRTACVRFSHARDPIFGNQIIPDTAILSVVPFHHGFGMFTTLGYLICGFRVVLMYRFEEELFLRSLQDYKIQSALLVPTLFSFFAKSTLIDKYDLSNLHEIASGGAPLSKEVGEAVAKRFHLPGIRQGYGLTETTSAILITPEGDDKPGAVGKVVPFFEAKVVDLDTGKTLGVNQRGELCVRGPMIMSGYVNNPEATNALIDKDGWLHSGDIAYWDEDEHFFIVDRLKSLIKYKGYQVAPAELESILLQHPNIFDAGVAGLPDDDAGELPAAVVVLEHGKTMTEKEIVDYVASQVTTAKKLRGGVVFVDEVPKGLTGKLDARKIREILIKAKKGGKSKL
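Purified P. pyralis luciferase, 10 nM final, with Km-level 10 uM D-luciferin and 10 uM ATP in 50 mM Tris acetate pH 7.5, 10 mM Mg acetate, 0.01% Tween-20, 0.05% BSA; 6-point qHTS titration about 60 µM downward; luminescence read.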
ELG1 genotox – induces genotoxicity in HEK293T cells with luciferase-tagged ELG1; 1.3% of 330,000 active; HEK293T ELG1-luciferase reporter, luminescence, 16 h; Potency, µM (series often up to 46 µM), for the others: at the top dose activity change, positive = activation, hits mostly activators; also: % of control where 0% means no effect; nearly all actives have a fitted effect of over 60% in size
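16 hr compound incubation (37 °C, 5% CO2) of HEK293T cells carrying luciferase-tagged ELG1; luciferase then measured by ONE-Glo luminescence after 30 min at RT.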
Numbers without * were called inactive; ? = inconclusive; nt = no result shown; [ ] = remark or other dose. Sampled rows, rich in hits. Any-hit rate of the full collection: about 7.5%. Calls follow the shape of the dose curve; as a rule, active = well fitted curve in the direction sought with a large enough effect; inconclusive = small, poorly fitted or top-dose-only effect, or another doubt; inactive = no such curve, though single readings can be large; an effect the other way counts as inactive or inconclusive. Potency is read from the fitted curve at half-maximal effect.

SMILES | KinaseGlo FLuc | NPC1 prom act | Rab9 promoter act | SMN2 splice up | FLuc modulator | ELG1 genotox
Cc1ccsc1/C=C1\SC(N)=NC1=O | -9% | 18% | 25% | 15% | ? | 14%
Clc1ccc(C2=Nc3cc(Cl)ccc3OC2)cc1 | -1% | ? | ? | ? | 7.6µM* | ?
Cc1cccc(NC(=O)NCc2ccc3[nH]c(C)cc3c2)c1 | 2% | ? | ? | 17% | 19µM* | ?
CNS(=O)(=O)c1cn(CC(=O)N(C)Cc2ccccc2)cc1S(=O)(=O)NC | nt | 1% | -3% | nt | 0% | 0%
COc1ccccc1/C=N/Nc1nncc2ccccc12 | -21% | ? | 3.5µM* | 10µM* | 9.5µM* | ?
O=c1[nH]c(/C=C\c2cccc(F)c2)nc(O)c1[N+](=O)[O-] | nt | -1% | -3% | nt | -11% | 0%
COc1ccc(Nc2nc(-c3ccccc3F)nc3ccccc23)cc1OC | nt | -4% | 0% | nt | 27µM* | -10%
COCCNC(=O)/C(C#N)=C/c1c(N2CCCCCC2)nc2ccccn2c1=O | nt | -5% | 6% | nt | -3% | -5%
Cc1ccc(C)c(C2=NNC(=NCc3ccccc3)SC2)c1 | 2% | 11% | 1% | -3% | -15% | -10%
Cc1ccc(C)c(NC(=O)c2cc(-c3cc(C)c(C)cc3O)n[nH]2)c1 | nt | ? | 3.5µM* | nt | ? | ?
CC(C)(C)c1ccc(C(=O)Cn2nc(C(=O)O)c3ccccc3c2=O)cc1 | nt | -8% | 0% | nt | 9.5µM* | -8%
Cc1c(C)c(C)c(CC2(C)CSC2)c(CC2(C)CSC2)c1C | -3%[7.66 µM] | nt | nt | -12%[9.22 µM] | nt | nt
Cc1cc(C(=O)N/N=C/c2cccc(Cl)c2Cl)no1 | -4% | ? | ? | 20% | 11µM* | 21µM*
Cc1ccsc1/C=N/NC(=O)c1cc(-c2ccncc2)nc2ccccc12 | -4% | -17% | -28% | -33% | -20% | 2%
O=C(Nc1ccc(NC(=O)C2CC2)nc1)c1ccccn1 | nt | 0.56µM* | 1.3µM* | nt | 6.7µM* | ?
CSc1ccc(-c2cc(=O)c3ccccc3o2)cc1 | 4% | 24% | ? | 11µM* | 4.8µM* | 9.2µM*
O=C(NCc1ccccc1Cl)c1ccc(CSc2nc3ccncc3[nH]2)cc1 | nt | -2% | -2% | nt | -11% | -9%
O=C(CN(c1cccc(C(F)(F)F)c1)S(=O)(=O)c1ccccc1)Nc1cccc(Cl)c1 | nt | nt | nt | nt | 0% | nt
Cc1nn(-c2ccc(N3CCCC3)nn2)c(C)c1CCC(=O)NCc1ccc(F)cc1 | nt | nt | nt | nt | 5% | nt
Cc1cccc(NC(=O)c2oc3ccc(S(=O)(=O)N4CCC5(CC4)OCCO5)cc3c2C)c1C | nt | nt | nt | nt | -7% | nt
c1csc(-c2ccnc3ncnn23)c1 | 0% | 0% | -3% | -1% | -6% | -1%
Cc1ccc(-n2nnnc2CNC(=O)c2ccccc2)cc1C | nt | nt | nt | nt | -2% | nt
Cc1cccc(NC(=O)COc2ccc3c(c2)CCC3)n1 | nt | 25% | ? | nt | 11µM* | 17%
COc1cccc(/C=C/C(=O)NNC(=O)c2cc(C)oc2C)c1 | nt | 8% | 0% | nt | -15% | -1%
Cc1ccc2c(c1)c1c(n2C)C(C(N)=O)CCC1 (stereo unspecified) | -3% | -1% | -2% | -2% | 0% | 3%
SMILES | KinaseGlo FLuc | NPC1 prom act | Rab9 promoter act | SMN2 splice up | FLuc modulator | ELG1 genotox
O=C(CN1C(=O)C(c2ccc(F)cc2)=NC12CCCCCC2)Nc1ccccc1Cl | nt | nt | nt | -17% | 4% | nt
Cc1nc(/C(N)=N/OC(=O)c2cccc(Cl)c2)c(C(F)(F)F)o1 | nt | 1% | -5% | nt | ? | -1%
O=c1c2c(nc3cc(-c4ccc(Cl)cc4)[nH]n13)CCS2 | -7% | 3.5µM* | ? | 13µM* | 2.1µM* | ?
COc1ccc(CCNC(=O)CCn2c(=O)c3ccccc3n(Cc3ccccc3C)c2=O)cc1OC | nt | nt | nt | 1% | 0% | nt
NCCNc1cccc2ccccc12 | nt | nt | nt | -11% | nt | nt
Cc1c(C(=O)O)oc2c(F)cccc12 | 3% | -3% | -3% | 7% | -20% | 0%
Cc1ccc(/C=C2\Sc3ccccc3C2=O)s1 | -30% | ? | ? | ? | 0.43µM* | ?
COCC(=O)N1CCCC(C(=O)c2ccc(-c3ccccc3)c(F)c2)C1 (stereo unspecified) | 1% | 2% | 14% | nt | ? | -4%
Cc1ccc(N/N=C(\C#N)C(=N)N2CCOCC2)cc1 | 1% | ? | ? | ? | ? | ?
CC(CNC(=O)c1ccc2c(c1)nc1n2CCCCC1)c1ccccc1 (stereo unspecified) | nt | nt | nt | nt | 21µM* | nt
O=C(Nc1ccc(Br)cc1)N1CCCCC1 | -10% | ? | ? | ? | 15µM* | 14%
Cc1cc(C)n(-c2ccc(Cl)c(C(=O)O)c2)n1 | -3% | -2% | -7% | nt | 19µM* | 10%
C=CCn1c(N/N=C/c2ccc(O)cc2)nc2ccccc2c1=O | -16% | -2% | 30% | -1% | 2.4µM* | ?
COc1ccccc1OCCSc1nc2ccccc2n1CCO | -3% | 1% | 1% | nt | 17µM* | -1%
Cc1ccc(O)c(NC(=O)c2ccc3c(c2)C(=O)N(CC(C)C)C3=O)c1 | nt | 2.8µM* | ? | nt | 2.4µM* | ?
CC(=O)Cn1nnc2sc(-c3ccccc3)cc2c1=O | -2% | ? | ? | 14µM* | ? | ?
Cc1ccnc(NC(=O)c2cccs2)c1 | ? | 3.5µM* | 2.2µM* | ? | 15µM* | ?
CC(=O)Nc1ccc(NC(=O)c2ccc3c(c2)CCN3S(C)(=O)=O)cc1 | nt | -2% | -11% | nt | -1% | -2%
COCCNC(=O)c1ccc(Cl)c(Cl)c1 | -3% | 0% | 3% | -3% | -1% | 0%
O=C(/C=C/c1ccccc1)Nc1scc(-c2ccccc2)c1C(=O)O | -11% | 2.5µM* | 1.6µM* | 11µM* | 3µM* | 12%
COc1cc(/C=N/Nc2nc3ccccc3[nH]2)cc(OC)c1O | nt | 14% | 21% | nt | 4.8µM* | 14%
Cc1ccc(C(=O)c2cnc3cc4c(cc3c2S(=O)(=O)c2ccccc2)OCCO4)cc1 | 4% | 14% | 13% | -85% | 1.7µM* | 11%
Cc1ccc(OCC(=O)Nc2ccc(-c3nc4ccc(C)cc4o3)cc2)cc1 | nt | nt | nt | 0.63µM* | -2% | nt
O=C(NCc1ccccn1)c1nn(-c2ccccc2Cl)nc1CO | nt | nt | nt | -7% | -3% | nt
Cc1cccc2c(N=NC(=O)c3ccc(NS(=O)(=O)c4cccs4)cc3)c(O)[nH]c12 | nt | ? | ? | nt | 0.43µM* | 14%
